In the supplement of paper PMC6522484:
± gives the standard deviation of the averaged measurements.

Experiments:
[1] = system: DLD1; assay: cell viability (CellTiter-Glo) relative to plate median (fraction of plate median); higher = more viable cells; conditions: 5 µM; treatment time 24 h; reporter: 7TFP
Method in brief: (§1)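 Luminescence, normalised well by well to the plate median, is tabulated as a mean of independent replicates. There were two replicates, run on colorectal cancer lines stably transduced with lentiviral TCF/Wnt firefly luciferase reporters and dosed with library compounds at a final 5 µM for 24 h. Readouts were firefly luciferase or CellTiterGlo on parallel plates.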

[2] = system: HCT116; assay: as above; conditions: 5 µM; treatment time 24 h; reporter: TCF4/Wnt
Method in brief: as §1

[3] = system: SW480; assay: as above; conditions: 5 µM; treatment time 24 h; reporter: 7TFP
Method in brief: as §1

[4] = system: DLD1; assay: TCF/Wnt firefly luciferase reporter signal relative to plate median (fraction of plate median); higher = higher Wnt reporter signal; conditions: 5 µM; treatment time 24 h; reporter: 7TFP
Method in brief: as §1

[5] = system: SW480; assay: as above; conditions: 5 µM; treatment time 24 h; reporter: 7TFP
Method in brief: as §1

Row | Compound | cell viability [1] | cell viability [2] | cell viability [3] | TCF/Wnt firefly luciferase reporter signal [4] | TCF/Wnt firefly luciferase reporter signal [5]
1 | COc1cc(O)c(C(=O)/C=C/c2ccc(O)c(OC)c2)c(OC)c1 | 1.025 ± 0.0071 | 1.03 ± 0.083 | 1.1 ± 0.071 | 0.882 ± 0.11 | 0.894 ± 0.037
2 | C[C@H]1[C@H](C)CC[C@]2(C(=O)O)CC[C@]3(C)C(=CC[C@@H]4[C@@]5(C)CC[C@H](O)C(C)(C)[C@@H]5CC[C@]43C)[C@H]12 | 0.978 ± 0.014 | 1.04 ± 0.014 | 1.03 ± 0.021 | 1.07 ± 0.057 | 1.06 ± 0.014
3 | CCOC(=O)c1c(C)cc(O)cc1O | 1.11 ± 0.085 | 1.01 ± 0.09 | 1.07 ± 0.014 | 1.06 ± 0.14 | 1.08 ± 0.042
4 | NCCOB(c1ccccc1)c1ccccc1 | 0.968 ± 0.037 | 0.933 ± 0.042 | 0.96 ± 0.0071 | 1.135 ± 0.0071 | 1.04
5 | Nc1ccc(C(=O)O)c(O)c1 | 1.01 ± 0.021 | 1.06 ± 0.11 | 0.989 ± 0.013 | 1.04 ± 0.057 | 1.06 ± 0.1
6 | COc1ccc2c3c1O[C@H]1C[C@@H](O)C=C[C@@]31CCN(C)C2 | 1.04 ± 0.05 | 1 ± 0.081 | 1.03 ± 0.045 | 0.9965 ± 0.0021 | 1.05
7 | Cc1cccc(Nc2cc(Cl)nc(SCC(=O)O)n2)c1C | 0.964 ± 0.021 | 0.999 ± 0.044 | 0.9325 ± 0.0064 | 1.09 ± 0.014 | 1.085 ± 0.0071
8 | COc1ccc(-c2cc(=O)c3c(OC)c(OC)c(OC)c(OC)c3o2)cc1 | 1 ± 0.064 | 0.932 ± 0.059 | 1.05 ± 0.05 | 1.13 ± 0.042 | 0.961 ± 0.0028
9 | Nc1ccc(S(=O)(=O)NC(=O)c2ccccc2)cc1 | 1.07 ± 0.12 | 0.954 ± 0.12 | 1.11 ± 0.064 | 0.875 ± 0.15 | 1.02 ± 0.014
10 | Clc1ccc2c(c1)C(N1CCNCC1)=Nc1ccccc1O2 | 1.045 ± 0.0071 | 1.085 ± 0.0071 | 0.995 ± 0.021 | 0.789 ± 0.058 | 0.905 ± 0.042
11 | C[N+](C)(C)CCCCCC[N+](C)(C)C | 1.01 ± 0.027 | 0.903 ± 0.022 | 0.93 ± 0.072 | 1.09 ± 0.21 | 1.1 ± 0.11
12 | NCCCCNCCCN | 0.936 ± 0.011 | 1.03 | 0.958 ± 0.05 | 1.12 ± 0.16 | 1.12 ± 0.13
13 | CN(C)CCc1c[nH]c2ccc(C[C@H]3COC(=O)N3)cc12 | 0.931 ± 0.059 | 1.08 ± 0.078 | 1.04 ± 0.014 | 1.03 ± 0.021 | 0.95 ± 0.069
14 | COc1cc(/C=C/C(=O)CC(=O)/C=C/c2ccc(O)c(OC)c2)ccc1O | 1.02 ± 0.061 | 1.02 ± 0.093 | 1.05 ± 0.014 | 1.13 ± 0.14 | 0.982 ± 0.14
15 | CC(=O)O[C@@H]1C[C@H]2C(C)(C)[C@H](O)C[C@H](O)[C@]2(C)[C@H]2CC[C@@]3(C)[C@H](c4ccoc4)OC(=O)[C@H]4O[C@]43[C@@]21C | 0.9065 ± 0.005 | 0.942 ± 0.012 | 0.977 ± 0.0014 | 1 ± 0.11 | 0.892 ± 0.033
